# Compound activity: PubChem, National Center for Advancing Translational Sciences (NCATS)
# KDM4E inh: qHTS Assay for Inhibitors of Human Jumonji Domain Containing 2E (JMJD2E); JMJD2E catalytic domain, FDH-coupled NADH fluorescence (FDH is formaldehyde dehydrogenase); 230,000 tested, 1.6% active; Lysine-specific demethylase 4E (Homo sapiens), B2RXH2; Potency, µM (titrated, usually from 57.1 µM), hits mostly inhibitors; active = well fitted inhibition curve with a large enough effect, not every such curve was filed as active; inconclusive = small, poorly fitted or top-dose-only effect, or another doubt; inactive = no such curve, though single readings can be large or run the other way; note: nearly all actives have a fitted effect of over 50% in size
# PI5P4Ka inh: qHTS for Inhibitors of phosphatidylinositol 5-phosphate 4-kinase (PI5P4K) | Phosphatidylinositol 5-phosphate 4-kinase type-2 alpha (Homo sapiens), P48426 | PI5P4Kalpha enzyme, ADP-Glo luminescence, 60 min; hits give low values | max response, % | 330,000 tested, 1.2% active | AID 652105, 2013; active = max response of -50% or lower; inconclusive = between -30% and -50%; inactive = -30% or higher; note: value at the top dose of about 77 µM
#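 Reactions run in 0.038 M HEPES pH 7.4, 0.28 mM EGTA, 0.1% CHAPS and 5% DMSO, with PI5P4Kalpha, substrate, compound and 5 microM ATP final, one hour at room temperature. Readout is ADP-Glo luminescence.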
# L3MBTL1 block: qHTS Assay for the Inhibitors of L3MBTL1; AlphaScreen L3MBTL1–H3K9me1 peptide binding; Potency, µM (top dose mostly 57.1 µM), actives largely listed as inhibitors; 230,000 tested, 0.66% active; note: nearly all actives have a fitted effect of over 60% in size
#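 L3MBTL1 50 nM + b-AHA-H3(1-15)K9me1 75 nM, 30 min RT; compound added, 30 min RT; streptavidin donor/Ni-chelate acceptor beads 10 ug/mL each final, 30 min RT dark; AlphaScreen read.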
# BAZ2B inh: qHTS Assay for Inhibitors of BAZ2B | AlphaScreen BAZ2B-H3K14Ac peptide displacement | 360,000 tested, 4.4% active | AID 504333, 2011 | Potency, µM (titrated, usually from 114 µM), usual class: inhibitors; note: nearly all actives have a fitted effect of over 60% in size
#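 AlphaScreen displacement of biotin-H3(5-23)K14Ac peptide (50 nM final) from BAZ2B (50 nM final) in PBS pH 7.4, 0.01% Tween-20; complex preformed 30 min RT, then compounds (top 110 uM) 30 min RT, beads 20 min dark.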
# JMJD2A Tudor inh: qHTS Assay for Inhibitors of JMJD2A-Tudor Domain; 390,000 tested, 4.4% active; AlphaScreen JMJD2A-Tudor / H3K4me3 peptide binding; Potency, µM (series often up to 114 µM), hits mostly inhibitors; note: nearly all actives have a fitted effect of over 50% in size
# Target sequence (O75164 whole entry, looked up, the tested form may be a part): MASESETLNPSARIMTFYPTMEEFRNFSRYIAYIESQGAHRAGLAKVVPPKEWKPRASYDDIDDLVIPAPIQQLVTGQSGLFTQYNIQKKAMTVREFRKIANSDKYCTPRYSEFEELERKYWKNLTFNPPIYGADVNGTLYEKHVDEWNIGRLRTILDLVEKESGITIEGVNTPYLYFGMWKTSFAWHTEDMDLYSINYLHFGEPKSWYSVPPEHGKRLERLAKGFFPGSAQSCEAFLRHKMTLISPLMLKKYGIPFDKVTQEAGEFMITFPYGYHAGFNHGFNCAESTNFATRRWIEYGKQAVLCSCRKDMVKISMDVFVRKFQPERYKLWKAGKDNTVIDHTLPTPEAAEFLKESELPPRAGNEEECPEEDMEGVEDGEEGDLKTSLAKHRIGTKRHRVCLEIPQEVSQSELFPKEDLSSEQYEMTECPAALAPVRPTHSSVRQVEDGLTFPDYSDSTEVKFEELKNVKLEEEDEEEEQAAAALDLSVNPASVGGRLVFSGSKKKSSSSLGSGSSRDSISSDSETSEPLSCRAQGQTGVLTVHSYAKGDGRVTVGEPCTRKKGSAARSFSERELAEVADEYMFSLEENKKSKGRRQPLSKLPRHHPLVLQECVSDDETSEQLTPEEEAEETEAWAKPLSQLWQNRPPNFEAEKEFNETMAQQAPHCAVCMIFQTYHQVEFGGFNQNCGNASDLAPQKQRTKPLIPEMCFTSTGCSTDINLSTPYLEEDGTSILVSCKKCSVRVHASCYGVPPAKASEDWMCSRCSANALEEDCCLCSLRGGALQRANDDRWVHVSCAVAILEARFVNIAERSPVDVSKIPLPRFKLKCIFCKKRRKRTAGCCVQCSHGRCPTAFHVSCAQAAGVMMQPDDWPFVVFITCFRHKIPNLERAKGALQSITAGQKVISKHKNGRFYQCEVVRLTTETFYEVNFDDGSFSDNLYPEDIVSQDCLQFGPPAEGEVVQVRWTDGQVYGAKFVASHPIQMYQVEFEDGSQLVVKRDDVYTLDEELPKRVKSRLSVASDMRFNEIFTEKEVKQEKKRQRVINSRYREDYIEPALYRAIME
# HP1b binding inh: HTS for Inhibitors of HP1-beta Chromodomain Interactions with Methylated Histone Tails. Potency, µM (doses to about 114 µM), hits mostly inhibitors. Chromobox protein homolog 1 (Homo sapiens), P83916. AlphaScreen HP1-beta / biotin-H3K9me3 peptide binding. AID 540317, 2011. 390,000 tested, 0.56% active; note: nearly all actives have a fitted effect of over 70% in size
#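 HP1-beta protein (50 nM final) preincubated 30 min at room temperature with biotinylated H3(1-18)K9me3 peptide (50 nM) in PBS pH 7.4, 0.01% Tween-20, then compound added for 30 min. AlphaScreen streptavidin donor/nickel chelate acceptor beads (10 ug/mL final), 30 min dark, luminescence read.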
# Numbers stand for hits; - = inactive; ? = inconclusive; . = no result given; [ ] = remark or other dose. Shown are actives, neighbours in structure and some others; about 5.7% of the full set was active somewhere. Unless noted, calls come from the whole dose curve; as a rule, active = well fitted inhibition curve with a large enough effect; inconclusive = small, poorly fitted or top-dose-only effect; inactive = no such curve, though single readings can be large or run the other way.
SMILES,KDM4E inh,PI5P4Ka inh,L3MBTL1 block,BAZ2B inh,JMJD2A Tudor inh,HP1b binding inh
O=C(CCCn1c(=S)[nH]c2ccccc2c1=O)N1CCCCC1,-,-,-,-,56µM,-
COC/C=C/C1=CC2=CC(=O)C(C)(OC(=O)C3CCCC3)C(=O)C2=CO1 (configuration not stated),-,-65,.,56µM,63µM,?
CCOc1ccc(NC(=S)Nc2ccccc2C2(C)CC2)cc1,-,-,-,?,-,-
C#CCOCCOCCOCCNc1nc(N2CCN(C(=O)[C@H]([C@@H](C)CC)n3cc(CCC(=O)O)nn3)CC2)nc(N2CCN(C(=O)[C@H](CCCCN)n3cc(CCCC)nn3)CC2)n1,.,-,.,.,-,-
COC(=O)C(Cc1ccccc1)NC(=O)CCCC(=O)NCc1cccc(OC)c1 (configuration not stated),.,-,-,-,-,-
CCOC(=O)c1c(-c2ccc(C)o2)csc1NC(=S)NC(=O)N(C)C,-,.,-,45µM,?,?
Cc1ccccc1NCC(=O)N=Nc1c(O)[nH]c2ccc([N+](=O)[O-])cc12,-,-,-,-,-,-
COc1cc(C)c(Cl)cc1S(=O)(=O)NCCc1c(C)[nH]c2ccccc12,.,.,.,32µM,?,-
O=C(CSc1nc(-c2ccccc2)cs1)Nc1ccccc1[N+](=O)[O-],-,-,?,25µM,?,?
O=S(=O)(Nc1ccc(N2CCCCC2)cc1)c1ccc(F)cc1,-,-,-,79µM,?,?
C=CCNCC#CCOc1ccc(OC)cc1,?,-,.,?,6.3µM,?
COc1cccc(NC(=O)CSc2nc(C)c(Cc3ccccc3)c(=O)[nH]2)c1,.,.,.,-,-,-
C/C(=N\NC(=O)Cn1cc([N+](=O)[O-])cn1)c1ccco1,-,-,.,-,-,-
Cc1cc(=O)oc2cc(O)ccc12,?,-,.,.,-,-
S=C1NCCc2ccc(Cl)cc2C1c1ccccc1 (configuration not stated),-,-,-,40µM,?,?
O=C(Nc1ccc(F)cc1)c1cccn1-c1nnc(N2CCCCC2)s1,.,.,.,-,-,-
CC(C)Oc1ccc(CN2CCc3nc(Nc4ccc5c(c4)OCCO5)ncc3C2)cc1,.,.,.,32µM,32µM,-
CN1CCN(c2ccccc2NC(=O)c2ccc(N3CCOCC3)c([N+](=O)[O-])c2)CC1,.,-,.,-,?,?
Clc1ccc(-c2csc(Nc3ccccc3)[n+]2Cc2ccco2)c(Cl)c1,-,-,-,25.1µM,-,?
CC(=O)Nc1nnc(-c2ccco2)o1,-,-,-,?,3.98µM,-
NS(=O)(=O)c1ccc(NC(=O)CCCCC(=O)Nc2ccc(S(N)(=O)=O)cc2)cc1,.,-,.,-,89.1µM,-
Cc1cc(C)c2c(=O)n(CC(=O)NCCCN3CCOCC3)sc2n1,?,-101,-,?,1.1µM,3.2µM
COc1ccc(NC(=O)Cn2c(=O)n(Cc3ccco3)c(=O)c3sc4ccccc4c32)cc1OC,.,.,.,-,-,-
COCCCNC(=O)c1cc2cc(S(=O)(=O)N3CCCCC3)ccc2n1C,.,.,.,-,-,-
CCOC(=O)N1CCc2c(sc(NCc3cc(OC)ccc3OC)c2C(=O)Nc2cc(OC)ccc2OC)C1,.,.,.,32µM,?,-
Cc1oc(-c2ccc(C(=O)NCc3cccc(F)c3)cc2)nc1COc1ccccc1,.,.,.,-,-,-
CCCCn1c(-c2ccco2)n[nH]c1=S,-,-,-,-,3.2µM,?
